In the library only some 3.4% were active in any assay of this set; here they are far more common.
GPR151 activ = activates the human receptor GPR151; AID 1508602; activation, % at 11.2 µM; Q8TDV0; PathHunter beta-arrestin GPR151 cells, luminescence; actives 1% (n = 650,000); in the data active = activation above about 4.9%;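 note: 0% = median of compound wells and 100% = cells with positive control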
TEAD-YAP block = TEAD-YAP interaction inhibition; HEK-TIYL cells, TEAD-Gal4/YAP UAS-luciferase luminescence; inhibition, % at 9.12 µM; actives 1.4% (n = 640,000); AID 1259422; in the data active = inhibition above about 32%;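 note: 0% = median of test compound wells and 100% = reference inhibitor wells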
MITF primary = human MITF inhibition, primary screen. inhibition, % at 2.6 µM. AID 1259374. O75030. AlphaScreen MITF homodimerization, bead proximity signal. actives 0.91% (n = 650,000); in the data active = inhibition above about 50%;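 note: 0% = vehicle wells with protein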
FBW7 act = human FBW7 E3 ligase activation, primary screen | normalized activity (activation), % at 26.1 µM | AlphaScreen FBW7–phospho-cyclin E peptide binding, activator screen | AID 1259310 | actives 0.13% (n = 650,000) | Q969H0; in the data active = normalized activity above about 1.9%;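 note: purified mutant Fbw7 with reduced substrate affinity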
Target sequence (Q969H0 whole entry, looked up): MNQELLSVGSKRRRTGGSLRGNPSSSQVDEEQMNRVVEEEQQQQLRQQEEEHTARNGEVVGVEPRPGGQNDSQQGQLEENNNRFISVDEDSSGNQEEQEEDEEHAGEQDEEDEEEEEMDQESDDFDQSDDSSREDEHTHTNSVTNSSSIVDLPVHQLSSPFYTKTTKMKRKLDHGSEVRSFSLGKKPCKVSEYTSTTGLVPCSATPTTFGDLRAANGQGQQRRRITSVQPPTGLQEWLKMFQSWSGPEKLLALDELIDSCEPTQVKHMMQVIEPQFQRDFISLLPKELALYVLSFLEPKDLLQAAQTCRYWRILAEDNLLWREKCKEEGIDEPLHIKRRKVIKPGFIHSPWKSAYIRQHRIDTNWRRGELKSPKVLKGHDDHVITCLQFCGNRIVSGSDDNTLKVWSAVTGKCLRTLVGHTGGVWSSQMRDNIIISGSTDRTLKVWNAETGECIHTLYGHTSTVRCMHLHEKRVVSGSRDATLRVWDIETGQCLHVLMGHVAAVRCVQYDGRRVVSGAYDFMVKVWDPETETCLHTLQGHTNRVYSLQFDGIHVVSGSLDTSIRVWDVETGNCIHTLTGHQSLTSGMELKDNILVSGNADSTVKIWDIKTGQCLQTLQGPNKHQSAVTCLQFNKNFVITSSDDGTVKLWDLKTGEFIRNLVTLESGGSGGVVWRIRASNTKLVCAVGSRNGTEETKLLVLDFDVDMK
* marks the source's active call; other numbers are inactive results.

SMILES	GPR151 activ	TEAD-YAP block	MITF primary	FBW7 act
CCOc1ccc(S(=O)(=O)NCc2ccncc2)cc1C	0	55*	-2	0
CCN1C(=O)/C(=c2\sc3nc(-c4ccccc4OC)nn3c2=O)c2ccccc21	0	-6	12	0
O=C1/C(=C/c2ccc(-c3ccc(Br)cc3)o2)C=C(c2ccccc2)N1c1cccc2ccccc12	1	1	14	0
O=C1OC(c2ccc(Cl)c([N+](=O)[O-])c2)=N/C1=C\c1cccc(F)c1	1	4	-19	2.0*
Cc1ccc(-c2cc(C(=O)N3CCN(c4ccccc4)CC3)c3ccccc3n2)s1	0	49*	-5	0
CC(O)c1cccc(NC(=O)c2cc3n(n2)C(C(F)(F)F)CC(c2ccc(F)cc2)N3)c1 (centres undefined)	2	-7	4	0
COc1cc(-c2ncnn2-c2sc3c(c2C#N)CCCCC3)ccc1O	0	79*	-12	0
COc1ccc(/C=N/NC(=O)c2ccc(=O)n(C)c2)cc1	-1	-2	-6	0
Cc1cc(C)c(C#N)c(SC2CC(=O)N(c3ccccc3)C2=O)n1 (centres undefined)	0	38*	3	1
CC(=O)c1ccc(N=Nc2ccc(O)cc2)cc1	-8	99*	16	0
O=C(/C=C/c1ccc2c(c1)OCO2)Nc1ccccc1C(=O)O	-7	47*	20	0
COc1ccc(CN2CCCC2)c(OC)c1	1	8	26	0
Brc1cccc(/C=N/n2cnnc2)c1	0	91*	13	0
COc1ccc(C(=O)N2CCN(c3ccc([N+](=O)[O-])c(NCCc4ccc(OC)c(OC)c4)c3)CC2)cc1Cl	-2	59*	-1	0
COc1ccc(/C=N\n2nnc3ccccc32)cc1	-7	85*	3	0
O=C(NCC1CCCO1)c1cc2nc(-c3ccc(Cl)cc3)cc(C(F)(F)F)n2n1 (centres undefined)	-1	-1	-2	0
CCC(CC)C(=O)N1CCCC(c2nc(-c3cccc(OC)c3)no2)C1 (centres undefined)	-1	42*	-1	0
CC1=C(C(=O)Nc2ccc(C)cn2)C(c2ccc(Br)cc2)C2=C(CCCC2=O)N1 (centres undefined)	2	-2	-11	0
CCc1ccc(NC(=O)c2ccc(F)c(S(=O)(=O)N(CC)Cc3ccccc3)c2)cc1	0	-2	-5	0
O=C1c2ccccc2C(=O)N1N1C(=O)c2cccc3c([N+](=O)[O-])ccc(c23)C1=O	0	12	3	0
Cc1ccc(C(=O)N2CCN(c3ccc([N+](=O)[O-])cc3)CC2)c(Cl)c1	-1	35*	-4	0
COC(=O)c1sc2ccccc2c1NC(=O)c1ccc(C(=O)c2ccccc2)cc1	2	7	11	0
CCCCOc1ccccc1NC(=O)C(F)(OC)C(F)(F)F (centres undefined)	0	36*	14	1
C=CCNC(=O)CCc1nc(-c2ccc(C(C)(C)C)cc2)no1	-1	35*	5	0
COc1ccc(-n2c(-c3cccc([N+](=O)[O-])c3)n[nH]c2=S)cc1	1	-2	2	0
SMILES	GPR151 activ	TEAD-YAP block	MITF primary	FBW7 act
CCOC(=O)C(=O)c1csc(NC(=O)c2cccs2)n1	1	4	3	0
c1csc(CNc2ncnc3ccccc23)c1	2	51*	3	0
CCOC(=O)c1[nH]c(C)c(C(=O)Nc2ccccc2OCC)c1C	0	58*	-9	0
O=C(NCCCc1cccnc1)c1ccc(-n2cc(NC(=O)C3CCOC3)cn2)cc1 (centres undefined)	-1	32*	16	0
Cc1ccc(NC2=CC(=O)CC(C)(C)C2)c(O)c1	-1	4	21	0
CC(Sc1nnc(C(F)(F)F)n1N)C(=O)NC(c1ccccc1)c1ccccc1 (centres undefined)	-2	33*	-3	0
CNC(=O)c1ccccc1Nc1cc(NC(=O)Cc2cccc(F)c2)ncc1C(F)(F)F	-2	72*	-5	1
COc1ccc(CCNc2cc(-c3cccc(N)c3)nc(N)n2)cc1	1	35*	13	0
CCN(CC)S(=O)(=O)c1cccc(C(=O)N/N=C/c2ccc(O)c(O)c2O)c1	2	-6	61*	-1
O=c1oc2ccccc2cc1-c1cn(-c2ccc(F)cc2)c(=S)[nH]1	-1	72*	-11	0
NCCCC[C@@H]1NC(=O)[C@H]2CN(Cc3ccc(Cl)cc3)CCN2C1=O	-1	3	8	0
Cc1ccc(-n2ncc3c(SCC(=O)NCc4ccco4)ncnc32)c(C)c1	-1	39*	6	0
COc1cccc(CC(=O)NCC2CCC3(CCN(Cc4ccccn4)CC3)O2)c1 (centres undefined)	0	11	-1	0
CC(C)(C)C(=O)NC1CCN(Cc2nnnn2Cc2ccco2)CC1	-5	71*	-1	0
CC(=O)c1cccc(-c2nc(NCCCN3CCCC3=O)c3ncn(-c4ccccc4)c3n2)c1	-1	58*	-7	0
CCN(CC)C(=O)C1CCCc2c1[nH]c1ccc(Cl)cc21 (centres undefined)	2	59*	2	0
COc1cccc(C(NC(=O)C2CC2)c2nccn2C)c1OC (centres undefined)	-1	-9	17	0
NC(=O)Cn1cnc2scc(-c3cccc([N+](=O)[O-])c3)c2c1=O	0	-15	0	0
N#CC1=C(N)C(C#N)(C#N)C(c2ccc(O)cc2)C2CCCC=C12 (centres undefined)	0	11	-10	0
O=C(CSCc1ncccn1)Nc1ccc(F)c(Cl)c1	0	-4	6	0
CSC1=C(C#N)C(c2ccccc2Cl)C(C(=O)Nc2ccccc2C)=C(C)N1 (centres undefined)	0	-4	15	2.0*
CCC(C)NCCOCCOc1ccc(Br)cc1 (centres undefined)	1	4	26	0
COc1ccc(-c2ncnn2-c2sc3c(c2C#N)CCCCC3)cc1OC	0	-1	-10	0
Cc1csc(NC(=O)CN2CCC(c3ccncc3)CC2)n1	0	45*	3	0
Fc1ccc(CSc2nnnn2-c2ccccc2F)cc1	1	-9	-2	0
SMILES	GPR151 activ	TEAD-YAP block	MITF primary	FBW7 act
Cc1cc(OCCOCCN2CCN(C)CC2)cc(C(C)C)c1	0	4	32	0
c1cc2ccc3ncc(-c4ccc(-c5ccn[nH]5)cc4)cc3c2cn1	0	-18	12	2.0*
CCOc1ccc2nc(NC(=O)NC(=O)C(F)(F)F)sc2c1	-2	63*	-4	0
CCOc1cc(C(NC(=O)CC)c2cc([N+](=O)[O-])c3cccnc3c2O)ccc1O (centres undefined)	0	-6	54*	0
O=C(CSc1nnnn1C1CC2CCC1C2)Nc1ccnc2ccccc12 (centres undefined)	0	61*	16	0
COc1cc(/C=C2\C(=O)NC(=O)N(c3cccc([N+](=O)[O-])c3)C2=O)cc(Cl)c1O	0	12	37	1

Screening data (PubChem BioAssay)
